Among all 52,000 compounds or so, about 1,700 (3.3%) were called active. Many of the other results were omitted from the sample, so actives are more common in it than they were. A number with no mark means an inactive call. Rule as the data show it: active = survival mostly below about 52% (no sharp cut-off); inactive = mostly above about 56%.

This assay has as its system Wild type. Kind of assay: growth inhibition of S. aureus wild type versus tarO mutant, primary screen, teichoic acid synthesis inhibitors, RN4220, OD600 (AID 463173). The following applies: S. aureus RN4220 wild type/DeltatarO growth, OD600, 18 h, stronger effect = lower value, screened at 18.75 µg/mL (by protocol).
Take `CCOC(=O)c1cc(-c2ccccc2)n(CCC(=O)NCCc2cccc(C)c2)c1C`: the survival is 49%.
Take `Cc1ccnc(NC(c2ccccc2F)c2ccc3cccnc3c2O)c1` (stereo unspecified): the survival is -8% (active).
For the molecule `COc1ccc(-c2nc(CSCC(=O)NCCc3ccccc3)c(C)o2)cc1`, the survival was 95%.
Consider `CC(C)c1ccc(-c2nc(C(N)=O)c3c(n2)n(-c2ccc4c(c2)OCO4)c(=O)n3C)cc1`, for which the survival is 60%.
Regarding `Cc1ccc(-c2nc3c(C)cccn3c2Nc2ccccc2C)s1`, the survival is -2% (active).
Consider `COc1ccc(C(=O)NCC(c2ccc3c(c2)OCO3)N2CCN(C)CC2)cc1` (stereo unspecified), for which the survival was 60%.
Next, `CC1CCCN(S(=O)(=O)c2ccc(N)cc2)C1` (stereo unspecified): 109%; `COc1ccc(N2CCN(C(=O)Cn3cnc4nc5c(cc4c3=O)CCCC5)CC2)cc1`: 78%.
In the case of `Cc1oc(-c2ccc(Cl)cc2)nc1Cn1c(=O)cc(C)c2c(C)nn(-c3ccccc3)c21`, the survival was 83%.
On to `Cc1ccc(C(C)C)c(OCC(=O)Nc2ccc(C(=O)OC3CCCCC3)cc2)c1`, for which the survival was 6% (active).
On to `CC(C)C(NS(=O)(=O)c1cccc2cccnc12)C(=O)Nc1ccc(OC(F)(F)F)cc1` (stereo unspecified), for which the survival was 100%.
As to `COc1ccc(C)cc1Nc1c2c(nc3nc(-c4cccs4)nn13)CCCC2`, the survival is 63%.
For the molecule `Cc1cc(C)cc(NC(c2nnc(-c3cccc(F)c3)o2)c2ccc(F)cc2Cl)c1` (stereo unspecified), the survival is 37%.
As for `O=C(NCc1ccccc1Cl)C1CCN(S(=O)(=O)c2ccc3c(c2)CCCN3C(=O)C2CCC2)CC1`, the figure is 80%; as for `CC(=O)Nc1ccc(OCC(O)CN2CCN(c3ccc(C)c(Cl)c3)CC2)cc1` (stereo unspecified), 98%.
Turning to `O=C(/C=C/c1ccccc1)N1CCN(CCN2C(=O)C3C4C=CC(C4)C3C2=O)CC1` (stereo unspecified), the survival is 124%.
For the molecule `COc1ccc(Nc2c(-c3ccccn3)nc3ccc(Cl)cn23)cc1`, the survival is 96%.
On to `CCc1ccc(S(=O)(=O)Nc2ccc3oc(C)c(C(=O)OCCOC)c3c2)cc1`, for which the survival was 60%.
Consider `CN(C(=O)CSc1nc(C2CCCC2)nc2c1c(=O)n(C)c(=O)n2C)c1ccccc1`, for which the survival was 128%.
Regarding `O=C(Nc1nnc(S(=O)(=O)N2CCc3ccccc32)s1)c1ccccc1Cl`, the survival was 23%.
As for `CCN1c2ccccc2-c2nc(SCC(=O)Nc3cc(OC)cc(OC)c3)ncc2S1(=O)=O`, the survival was 32%.
As for `NC(=O)CSc1nnc(CNc2ccc(Cl)cc2)n1Cc1ccccc1`, the survival was 125%.
Next, `CCOC(=O)c1c(C)[nH]c(C)c1S(=O)(=O)N(C)CC(=O)Nc1cc(Cl)ccc1OC`: 128%; `CCn1c(=O)cc(SCC(=O)NCc2cccc(Cl)c2)c2ccccc21`: 60%.
In the case of `COc1ccc(NC(=O)N2CCN(c3cc(-c4noc(C)n4)ccc3C)CC2)c(OC)c1`, the survival was 133%.
Take `COc1ccc(CNC(=O)Cn2ncc3c(=O)oc4ccc(C)cc4c32)c(OC)c1`: the survival was 113%.
As for `Cc1ccc(-c2onc(C)c2C)cc1S(=O)(=O)NCc1ccc(N(C)C)cc1`, the survival was -4% (active).
As for `Cc1ccc(C)c(N2CCN(C(=O)C3CCC(CNS(=O)(=O)c4ccc(Br)s4)CC3)CC2)c1` (stereo unspecified), the survival was 76%.
`CCCCNC(=O)CSc1c2c(nc3ccc(Cl)cc13)CCCC2`: the survival was 66%.
Next, `Cc1cccn2c(Nc3ccccc3)c(-c3ccc(N4CCOCC4)cc3)nc12`: 125%; `COc1ccc(-c2nc(-c3ccccc3)c(-c3ccc(F)cc3)[nH]2)c(OC)c1C`: 15% (active); `CC1Cc2ccccc2N1C(=O)c1cc2sccc2n1Cc1ccc(F)cc1` (stereo unspecified): 119%.
As for `COC(=O)c1ccc2c(=O)n(CCCCCC(=O)N3CCN(c4cccc(C)c4C)CC3)c(=O)[nH]c2c1`, the figure is 97%.
As for `O=C(COCc1cc(-c2cccs2)on1)N1CCN(c2ccccc2)CC1`, the survival was 68%.
For the molecule `Cc1ccc(CNc2ncnc3c2nnn3C)cc1`, the survival is 49%.
As to `C=CCc1cccc2cc(-c3nc4ccc(C)cc4[nH]3)c(=O)oc12`, the survival is -3% (active).
Consider `Cc1ccccc1OCc1nc2ccccc2n1Cc1ccccc1Cl`, for which the survival was 0% (active).
Take `Clc1ccc(CCNC(c2cccc(Cl)c2)c2nnc(-c3ccccc3)o2)cc1` (stereo unspecified): the survival is 5% (active).
Turning to `COc1ccc(S(=O)(=O)Nc2ccc(-c3cn4ccsc4n3)cc2)cc1C`, the survival is 133%.
For the molecule `CC1Oc2ccccc2N(CC(=O)NCc2ccccc2)C1=O` (stereo unspecified), the survival was 105%.
For the molecule `Cc1ccc(C)c(N2CCN(C(=O)c3cc(C)nc4c3c(C)nn4-c3ccccc3)CC2)c1`, the survival is 134%.
With `CC1CN(C(=O)CCC(=O)NCc2ccccc2)c2cc(Cl)ccc2O1` (stereo unspecified), the survival is 92%.
Take `COC(=O)c1scc(-c2ccc(C)cc2)c1S(=O)(=O)N1CCN(c2ccc(OC)cc2)CC1`: the survival was 75%.
Regarding `CCCCN1C(=O)c2[nH]nc(-c3ccccc3O)c2C1c1cc(Br)c(O)c(OC)c1` (stereo unspecified), the survival is 10% (active).
Regarding `Cc1ccc(CN2CCC(CNc3ncnc4onc(-c5ccc(F)cc5)c34)CC2)cc1`, the survival is -4% (active).
Consider `Cc1cccc(-c2nc(CN3CCCC(C(=O)N4CCN(c5cc(Cl)ccc5C)CC4)C3)c(C)o2)c1` (stereo unspecified), for which the survival was 75%.
Turning to `Cc1cc(C)n(CCc2nc3c4ccccc4nc(N4CCN(c5cccc(C)c5C)CC4)n3n2)n1`, the survival was 74%.
As for `COc1ccc(Nc2nc(-c3ccccc3F)nc3ccccc23)cc1OC`, the figure is 71%.
Take `COc1ccccc1OC(C)C(=O)NCC1(N2CCOCC2)CCCCC1` (stereo unspecified): the survival was 87%.
As for `CCCN(C(=O)CCc1nc(-c2ccc(OC)cc2)no1)c1ccccc1F`, the survival was 0% (active).
As for `Cc1ccc(C(=O)CSc2nnc(-c3ccccc3)n2-c2ccccc2)cc1`, the figure is 79%.
With `Cc1ccc(NC(=O)Cn2cc(C#N)c3ccccc32)cc1`, the survival is 113%.
As to `CCc1ccc(CNc2ncnc3onc(-c4ccc(Cl)cc4)c23)cc1`, the survival is 48%.
With `COc1ccc(C(=O)NC2CC(=O)N(c3ccc4c(c3)OCCO4)C2)cc1` (stereo unspecified), the survival was 143%.
As for `COc1cccc(Nc2nc3ccccc3c3nncn23)c1`, the figure is 84%; as for `CCc1ccc(NC(=O)Cn2cnc3sc(C)c(S(=O)(=O)N4CCN(c5ccccc5OC)CC4)c3c2=O)cc1`, 138%.
For `CC(=O)c1ccc(N2CCN(S(=O)(=O)c3ccc(-c4cc(C)no4)s3)CC2)cc1`, the survival was -6% (active).
On to `Cc1ccccc1CSCc1ccc(C(=O)NCCc2ccccc2)o1`, for which the survival was 77%.
Regarding `Cc1ccc(-c2c(C(=O)NCc3ccc(F)cc3)oc(=O)c3ccccc23)cc1`, the survival was 76%.
Consider `Cc1cccc(C)c1OCCn1c(CCNC(=O)C2CCCCC2)nc2ccccc21`, for which the survival is 65%.
Consider `CCOC(=O)c1c(-c2ccccc2)csc1NC(=O)c1nc(S(=O)(=O)CC)ncc1Cl`, for which the survival is 2% (active).
With `Cc1ccc(-n2nc3c(=O)n(C(C)C(=O)NCc4ccc(OC(C)C)cc4)nc(C)c3c2C)cc1` (stereo unspecified), the survival was 93%.
For `CC(C)c1ccc(Nc2c(-c3ccco3)nc3ccccn23)cc1`, the survival is 33%.
In the case of `CCn1c(O)c(C=Nc2cccc(O)c2)sc1=S`, the survival was 115%.
For the molecule `CC(C)C1N(c2ccccc2)CCN1c1ccccc1`, the survival was 110%.
Turning to `CCC(c1nnnn1C1CCCC1)N1CCN(Cc2ccccc2)CC1` (stereo unspecified), the survival is 104%.
On to `COc1ccc(C(=O)N2CCC(C(=O)Nc3ccc(Cl)cc3)CC2)cc1`, for which the survival is 122%.
With `O=C(COC(=O)CCCC1=NS(=O)(=O)c2ccccc2N1)Nc1ccc(Br)cc1`, the survival was 81%.
For the molecule `COc1ccc(Cn2c(CNC(=O)Cc3cccc([N+](=O)[O-])c3)nc3cccnc32)cc1`, the survival was -6% (active).
On to `CC(C)c1ccc(NC(=O)Cn2c(=O)oc3cc(S(=O)(=O)N4CCCC4)ccc32)cc1`, for which the survival was 124%.
`COc1ccc(CNC(=O)c2ccc(-c3nc(CSc4ccc(C)cc4)c(C)o3)cc2)c(OC)c1`: the survival was 1% (active).
As for `Cc1cccc(OCc2cc(=O)n3c4c(sc3n2)CCCC4)c1C`, the survival was 128%.
As for `Cc1ccc(C(=O)N2CCC(C(N)=O)CC2)cc1NC(=O)c1nsc2ccccc12`, the figure is 72%; as for `CCCc1oc(C(=O)O)cc1CN1CCOCC1`, 117%; as for `O=C(CCn1cnc2onc(-c3ccc(F)cc3)c2c1=O)N1CCN(c2ccc(F)cc2)CC1`, 98%.
Regarding `COc1ccc(C)cc1NC(=O)C(NS(=O)(=O)c1cccc2nsnc12)c1ccccc1` (stereo unspecified), the survival was 64%.
Turning to `O=S(=O)(NCc1nc2cccnc2n1Cc1ccccc1Cl)c1ccc2c(c1)CCCC2`, the survival is 73%.
Regarding `COc1ccc(-c2cc3ncc(C(=O)c4cc([N+](=O)[O-])ccc4O)cn3n2)cc1`, the survival was 58%.
As for `CC1(C)C(=O)N(CC(=O)Nc2ccc(Cl)cc2)c2ccccc21`, the survival was 59%.
As for `Cc1oc(-c2ccc(C(=O)NCc3ccccc3)cc2)nc1CN1CCc2ccccc21`, the survival is 80%.
As for `O=C(CCSCc1ccc(Cl)cc1)NCCc1ccccc1`, the survival is -6% (active).
Take `CC(=O)Nc1ccc(C(=O)N2CC(C)OC(C)C2)cc1` (stereo unspecified): the survival was 133%.
For the molecule `COc1ccc(CNC(=O)c2cnn(-c3ccccc3)c2-n2cccc2)cc1OC`, the survival is 126%.
As to `COc1ccc(CNC(=O)c2sc3nc4n(c(=O)c3c2C)CCCCC4)cc1`, the survival is 86%.
For the molecule `Cc1ccccc1NC(=O)CC1COc2ccccc2O1` (stereo unspecified), the survival is 111%.
Turning to `Cc1nn(CC(=O)NCc2ccc(N(C)C)cc2)c(=O)c2c(C)n(-c3ccc(Cl)cc3)nc12`, the survival was 95%.
For `Cc1ccc(F)cc1NC(=O)CCc1c(C)nn(-c2ccc(N3CCOCC3)nn2)c1C`, the survival is 113%.
Turning to `COCC(=O)Oc1c(Sc2ccc(C)cc2)c(C)nn1C(C)(C)C`, the survival was 69%.
As for `Cc1c(C(=O)OCC2CCCCC2)[nH]c2c1C(=O)CC(c1ccccc1Cl)C2` (stereo unspecified), the survival is 92%.
Regarding `CCCCCOc1ccc(/C=C/C(=O)Nc2sc(C)c(C)c2C(=O)OCC)cc1OC`, the survival was 132%.
As for `Oc1ccc(/C=C/c2nc(-c3ccccc3O)n(-c3ccccc3)n2)c(O)c1`, the figure is -1% (active); as for `COc1cc(-c2ccno2)ccc1S(=O)(=O)N1CCN(c2ccc(F)cc2)CC1`, 63%; as for `CC(C(=O)NCc1ccccc1)n1ccc2cc(S(=O)(=O)N3CCCC3)ccc21` (stereo unspecified), -3% (active).
As for `N#Cc1ccc(S(=O)(=O)N2CCC(Oc3cccc(C(F)(F)F)c3)CC2)cc1`, the survival is 84%.
On to `Cc1oc(-c2cccc(Cl)c2)nc1CN1CCCC(C(=O)NCCc2ccc(Cl)cc2)C1` (stereo unspecified), for which the survival was -2% (active).
On to `CCOC(=O)c1ccccc1NC(=O)CCOc1ccccc1`, for which the survival was 6% (active).
